# Results published in the supplement of paper PMC4894684.
# Counter-ions that a name gives are not always drawn. ± gives the standard deviation of the averaged measurements. The whole screen tested about 1,000 compounds, of which about 15 (2%) showed an effect of 50% or more. The full list was thinned out, with strong results kept by preference.
# System: HFF
# Experiment: uninfected host cell viability relative to vehicle control; higher = less host cell toxicity
# Details: 5 µM; 72 h; oxygen 21 %
row,Structure (SMILES),uninfected host cell viability
1,Nc1nc(NCC2CCC(CNS(=O)(=O)c3cccc4ccccc34)CC2)nc2ccccc12 (configuration not stated),58.6 ± 2.7%
2,N[C@@H](Cc1cc(CP(=O)(O)O)cc(-c2ccccc2Cl)c1)C(=O)O,88.9 ± 6%
3,CCS(=O)(=O)N(C)[C@H]1c2cc(C#N)ccc2OC(C)(C)[C@@H]1O (racemic) [Chromanol 293B],91.3 ± 6.7%
4,Cc1cc(C)cc(C(=O)N(C)[C@H](Cc2ccc(-c3ccccc3)cc2)C(=O)N[C@@H](Cc2c[nH]c3ccccc23)C(=O)O)c1,83.95 ± 0.62%
5,CCCCN1CCC(CCC(=O)c2cc(Cl)c(N)cc2OC)CC1,85.2 ± 6.5%
6,O=C(NCCCN1CCCCCC1)C(c1ccccc1)C1CCCCC1 (configuration not stated),88.8 ± 4.6%
7,CNc1cc(OC)c(C(=O)NC2CCN(Cc3ccccc3)C2C)cc1Cl (configuration not stated) [Nemonapride],86.9 ± 6.9%
8,O=C(/C=C/c1ccccc1)NC(NC(=S)Nc1cccc2cccnc12)C(Cl)(Cl)Cl (stereo not drawn) [Salubrinal],84.55 ± 0.26%
9,CN(Cc1ccccc1)C(=O)[C@H](Cc1ccc2ccccc2c1)NC(=O)[C@@H]1C[C@@H](O)CN1C(=O)c1cn(C)c2ccccc12,83.97 ± 0.68%
10,Cn1cc(/C=C2\C(=O)Nc3cccnc32)c2ccccc21,67.8 ± 1.2%
11,CC(C)[C@H]1c2ccc(F)cc2CC[C@@]1(CCN(C)CCCc1nc2ccccc2[nH]1)OC(=O)C1CC1 [NNC 55-0396 dihydrochloride],15.68 ± 0.031%
12,Cc1ccc(NC2=CC(=O)c3sc(C)nc3C2=O)cc1 [Ryuvidine],16.8 ± 0.66%
13,COC(=O)C1=C(C)NC(C)=C(C(=O)NCCCN2CCC(c3ccccc3)(c3ccccc3)CC2)C1c1ccc([N+](=O)[O-])cc1 (configuration not stated),81.9 ± 1.8%
14,COc1ccc(OC)c2c(=S)c3ccccc3[nH]c12,76.9 ± 3.1%
15,O=[N+]([O-])c1cc(Cl)ccc1S(=O)(=O)N1CCN(Cc2ccccc2)CC1,98.8 ± 3.2%
16,O=C(O)C=C1CCCc2ccccc2C1O (configuration not stated),83.32 ± 0.084%
17,CC(=O)N(OCc1ccccc1)[C@H]1c2cc(C#N)ccc2OC(C)(C)[C@H]1O,98.6 ± 2.8%
18,CCS(=O)(=O)N1CCC[C@@H]2CN3CCc4cc(OC)ccc4[C@@H]3C[C@@H]21,85.4 ± 2.9%
19,CCCCC[C@H](O)/C=C/[C@H]1[C@H](O)CC(=O)[C@@H]1C/C=C\CCCC(=O)O [Prostaglandin E2],95.2 ± 2.4%
20,OC(CN1CCC(Cc2ccc(F)cc2)CC1)c1ccc(Cl)cc1 (configuration not stated) [Eliprodil],88.9 ± 1.1%
21,O=C(O)c1ccc(-c2c[nH]c3ncc(-c4ccccc4)cc23)cc1C1CCCC1,109 ± 2.2%
22,O=C1NC(=O)c2cc(Nc3ccc(F)cc3)c(Nc3ccc(F)cc3)cc21,86.353 ± 0.013%

row,Structure (SMILES),uninfected host cell viability
1,CN(CCCN1c2ccccc2CCc2ccccc21)CC(=O)c1ccc(Cl)cc1 [Lofepramine],89.6 ± 1.2%
2,Nc1nc(-c2ccc(Cl)c(Cl)c2)c(-c2ccncc2)s1 [CGH 2466 dihydrochloride],87.4 ± 1.5%
3,O=C(O)c1c(Sc2ccccc2)c2cc(Cl)ccc2n1Cc1ccc(Cl)cc1,93.9 ± 8.2%
4,COc1ccc(NS(=O)(=O)c2ccc(I)cc2)cc1N1CCN(C)CC1,81.6 ± 2.9%
5,CCCCCCNC(=O)Nc1ccc(S(=O)(=O)Nc2ccc(CCNC[C@H](O)COc3ccc(O)cc3)cc2)cc1,83.4 ± 2.5%
6,O/N=C/c1ccc(-c2ccc(O)c(F)c2)c(Cl)c1O,91.86 ± 0.49%
7,O=C(Nc1ccccc1)C12CC1C(=NO)c1ccccc1O2 (configuration not stated),96.71 ± 0.12%
8,CCCCC/N=c1\ccn(Cc2ccccc2)c2ccccc12,83.1 ± 2.5%
9,COc1ccc(-c2nc(C(=O)N3CCN(C)CC3)sc2-c2ccc(OC)cc2)cc1,81.4 ± 4.7%
10,CC(C)c1ccccc1S(=O)(=O)c1cc(N)c2ncccc2c1[N+](=O)[O-],73.2 ± 0.84%
11,CN(CC[C@@H](Oc1ccc(-c2ccccc2)cc1)c1ccc(F)cc1)CC(=O)O [ALX 5407 hydrochloride],89.7 ± 7.4%
12,CCCCCCCCCCCC1=C(O)C(=O)C=C(O)C1=O [Embelin],83.69 ± 0.49%
13,CC[N+](C)(CC)CC(=O)Nc1c(C)cccc1C [N-Methyllidocaine iodide],87.9 ± 3.1%
14,Nc1ccc(-c2cccc3c(=O)cc(N4CCOCC4)oc23)cc1,77 ± 0.83%
15,Cc1ccc(/C=C2\CNC/C(=C\c3ccc(C)cc3)C2=O)cc1,34.4 ± 5.5%
16,CN(C)CCCn1cc(C2=C(c3c[nH]c4ccccc34)C(=O)NC2=O)c2ccccc21,62.3 ± 1.5%
17,C[C@@H](CN1CCC(n2c(=O)[nH]c3cc(Cl)ccc32)CC1)NC(=O)c1ccc2ccccc2c1,94.4 ± 5.7%
18,c1cc2c3c(c1)c1c(n3CCNC2)CCCC1 [WAY 629 hydrochloride],89.6 ± 5.6%
19,CC1=C(C(=O)OCCN(Cc2ccccc2)c2ccccc2)C(c2cccc([N+](=O)[O-])c2)C(P2(=O)OCC(C)(C)CO2)=C(C)N1 (configuration not stated) [Efonidipine hydrochloride monoethanolate],98.4 ± 7.4%
20,FC(F)(F)c1cccc(-c2noc(-c3cc(-c4ccccc4)c(C(F)(F)F)s3)n2)c1,90.4 ± 2.4%
21,O=C(O)Cc1cccc(OCCCN(Cc2cccc(C(F)(F)F)c2Cl)CC(c2ccccc2)c2ccccc2)c1 [GW 3965 hydrochloride],99.5 ± 3.2%
22,CC1(C)CCC(C)(C)c2cc(C3(c4ccc(C(=O)O)cc4)OCCO3)ccc21,93.1 ± 2.3%

row,Structure (SMILES),uninfected host cell viability
1,C[C@H](NC[C@H](O)CP(=O)(O)Cc1ccccc1)c1ccc(Cl)c(Cl)c1,87.23 ± 0.39%
2,CN(C)CCCSC(=N)N [Dimaprit dihydrochloride],95.8 ± 1.1%
3,CC(C)n1nnc2cc(C(=O)O)ccc21,100 ± 2.3%
4,CCCCCCCCCCCCCCCC(=O)C(F)(F)F,91.66 ± 0.55%
5,O=c1oc(-c2ccc(C(F)(F)F)cc2)nn1Cc1cc(Cl)ccc1O,95.1 ± 1%
6,Clc1ccccc1CNCC1CCC(CNCc2ccccc2Cl)CC1 (configuration not stated),83.3 ± 1.1%
7,CC(C)Oc1cccc(-n2c(CCc3c[nH]c4ccc(Br)cc34)nc3ccccc3c2=O)c1,92.8 ± 5.5%
8,COC(=O)C1=C(C)NC(C)=C(C(=O)OCCCN2CCC(c3ccccc3)(c3ccccc3)CC2)[C@H]1c1cccc([N+](=O)[O-])c1 [(S)-(+)-Niguldipine hydrochloride],76.95 ± 0.17%
9,CCN(c1ccccc1)c1cc(=NC)n(C)c(C)n1,92.2 ± 1.3%
10,CCN(CC)c1ccc(/C=N/NC(=O)c2ccc(O)cc2)cc1,86.7 ± 5.1%
11,COCCNC(=O)COc1ccc(OCCNC[C@H](O)COc2ccccc2)cc1 [ZD 7114 hydrochloride],83.8 ± 2.3%
12,CCN(CC)CCCCC1CCN(CC(=O)N2c3ccccc3C(=O)Nc3cccnc32)CC1,89.2 ± 4.3%
13,COc1ccccc1C1(O)CCN(CCCn2c3ccccc3c3ccccc32)CC1 [NNC 05-2090 hydrochloride],81.9 ± 1.6%
14,COc1cc2ncn(-c3cc(OCc4ccccc4C(F)(F)F)c(C(N)=O)s3)c2cc1OC,83.8 ± 1.1%
15,COc1cc(NC(=O)c2ccccn2)ccc1Cl,95.9 ± 2.8%
16,OC1CCC(Nc2nc(-c3ccccc3)nc3[nH]ccc23)CC1 (configuration not stated),85.37 ± 0.31%
17,CC[C@H](CO)Nc1nc(Nc2cccc(-c3ccccn3)c2)c2ncn(C(C)C)c2n1 [(R)-DRF053 dihydrochloride],84.1 ± 1.9%
18,CN(N=O)C(=O)N[C@@H](C=O)[C@@H](O)[C@H](O)[C@H](O)CO [Streptozocin],86.9 ± 5.4%
19,COc1ccc2cccc(N3CCN(CCNC(=O)c4ccc(F)cc4)CC3)c2c1,82.7 ± 4%
20,COc1ccc(NC(=O)c2ccc(-c3ccc(-c4noc(C)n4)cc3C)cc2)cc1N1CCN(C)CC1,70.2 ± 7.3%
21,COC(=O)C1=C(C)NC(C)=C(C(=O)OC(C)C)C1c1cccc2nonc12 (configuration not stated) [Isradipine],104 ± 7.9%
22,Cc1cc(/C(=C/Nc2ccc(Cl)cc2)C(=O)Nc2ccc(Cl)cc2)on1,86.9 ± 4.8%

row,Structure (SMILES),uninfected host cell viability
1,CN1CCC(Nc2ncc3ncnc(Nc4ccc(F)c(Cl)c4)c3n2)CC1 [BIBX 1382 dihydrochloride],80.7 ± 2.1%
2,O=C1c2ccccc2C(Cc2ccnc(F)c2)(Cc2ccnc(F)c2)c2ccccc21,90.8 ± 1.9%
3,CCCn1c(=O)[nH]c2nc(-c3ccc(S(=O)(=O)O)cc3)[nH]c2c1=O,86.34 ± 0.58%
4,Clc1cccc(Nc2nnc(-c3ccccc3)c3ccccc23)c1,85.8 ± 0.91%
5,C[C@H](NC[C@H](O)CP(=O)(O)CC1CCCCC1)c1ccc(Cl)c(Cl)c1,84.83 ± 0.31%
6,CNC(=O)[C@@H](Cc1ccccc1)N(C)C(=O)[C@@H](Cc1ccc2ccccc2c1)N(C)C(=O)/C=C/CC(C)(C)N [Tabimorelin],79.1 ± 1.2%
7,CN(C)C(=O)C(=O)c1cn(C)c2cc(Cl)c(C(=O)N3CCC(Cc4ccc(F)cc4)CC3)cc12,88.4 ± 2.3%
8,Cc1[nH]c(/C=C2\C(=O)Nc3ccc(S(=O)(=O)Cc4c(Cl)cccc4Cl)cc32)c(C)c1C(=O)N1CCC[C@@H]1CN1CCCC1,89.5 ± 2.3%
9,"Cc1ccccc1N1CCN(S(=O)(=O)C[C@]23CC[C@H](C[C@@H]2NC(=O)[C@@H](N)CCS(C)(=O)=O)C3(C)C)CC1 [L-368,899 hydrochloride]",87.07 ± 0.83%
10,O=C1C(Cl)=C(NCCN2CCOCC2)C(=O)c2ncccc21,34.44 ± 0.16%
11,O=c1cc(N2CCOCC2)oc2c1ccc1ccccc12,82.9 ± 0.9%
12,CC(/C=C/c1cccc(Oc2ccc(F)cc2)c1)N(O)C(N)=O (configuration not stated),82.8 ± 3.7%
13,N=C(CC(O)COc1ccccc1-c1ccccc1)N1CCCCC1 (configuration not stated),89.4 ± 2.9%
14,CS(=O)(=O)Nc1c(O)ccc2c1CCCC2C1=NCCN1 (configuration not stated),84.9 ± 2.8%
15,NC(N)=Nc1ccc(Cl)cc1 [4-Chlorophenylguanidine hydrochloride],87.3 ± 2.5%
16,O=c1[nH]nc(Sc2ncc([N+](=O)[O-])s2)n1-c1ccc2c(c1)OCCO2,99.61 ± 0.28%
17,Cn1cnnc1Sc1c([N+](=O)[O-])ncn1C,89.361 ± 0.008%
18,CCCCc1nn(-c2ccccc2C(F)(F)F)c(=O)n1Cc1ccc(-c2ccccc2S(=O)(=O)NC(=O)c2sccc2C)cc1,84.8 ± 3.6%
19,NC(=O)N/N=C/c1ccc(Oc2ccc(F)cc2)cc1,87.6 ± 3.6%
20,COc1cc2c(Nc3ccc(NC(=O)c4ccccc4)cc3)ncnc2cc1OCCCN1CCOCC1,64.74 ± 0.56%
21,NC(=O)N1C(=O)/C(=C(\O)c2cccs2)c2cc(Cl)ccc21 [Tenidap],89.1 ± 2%
